Measurements as given in the supplement of paper PMC11001985.

What follows are targets tested with C#CCNC(=O)CCSSCCC(=O)NCCc1ccc(C=O)c(C=O)c1 (assay: lysine labeling ratio R10:1 (500 µM / 50 µM probe), SILAC-ABPP in living cells; higher = lower intrinsic lysine reactivity toward the probe, active = 2 or less). Settings: HeLa; probe concentrations 500 vs 50 µM.
How it was run: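 For each lysine, R is the median over forward and reverse replicates of the filtered median MS1 peptide ratio of high probe to low probe. The probe, an alkyne-tagged, disulfide-linked lysine probe, was given at 500 µM or 50 µM to living SILAC light and heavy HeLa cells in PBS at room temperature, with label swaps. Values are capped at 20.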

UniProt Q15149, sequence (Q15149 whole entry): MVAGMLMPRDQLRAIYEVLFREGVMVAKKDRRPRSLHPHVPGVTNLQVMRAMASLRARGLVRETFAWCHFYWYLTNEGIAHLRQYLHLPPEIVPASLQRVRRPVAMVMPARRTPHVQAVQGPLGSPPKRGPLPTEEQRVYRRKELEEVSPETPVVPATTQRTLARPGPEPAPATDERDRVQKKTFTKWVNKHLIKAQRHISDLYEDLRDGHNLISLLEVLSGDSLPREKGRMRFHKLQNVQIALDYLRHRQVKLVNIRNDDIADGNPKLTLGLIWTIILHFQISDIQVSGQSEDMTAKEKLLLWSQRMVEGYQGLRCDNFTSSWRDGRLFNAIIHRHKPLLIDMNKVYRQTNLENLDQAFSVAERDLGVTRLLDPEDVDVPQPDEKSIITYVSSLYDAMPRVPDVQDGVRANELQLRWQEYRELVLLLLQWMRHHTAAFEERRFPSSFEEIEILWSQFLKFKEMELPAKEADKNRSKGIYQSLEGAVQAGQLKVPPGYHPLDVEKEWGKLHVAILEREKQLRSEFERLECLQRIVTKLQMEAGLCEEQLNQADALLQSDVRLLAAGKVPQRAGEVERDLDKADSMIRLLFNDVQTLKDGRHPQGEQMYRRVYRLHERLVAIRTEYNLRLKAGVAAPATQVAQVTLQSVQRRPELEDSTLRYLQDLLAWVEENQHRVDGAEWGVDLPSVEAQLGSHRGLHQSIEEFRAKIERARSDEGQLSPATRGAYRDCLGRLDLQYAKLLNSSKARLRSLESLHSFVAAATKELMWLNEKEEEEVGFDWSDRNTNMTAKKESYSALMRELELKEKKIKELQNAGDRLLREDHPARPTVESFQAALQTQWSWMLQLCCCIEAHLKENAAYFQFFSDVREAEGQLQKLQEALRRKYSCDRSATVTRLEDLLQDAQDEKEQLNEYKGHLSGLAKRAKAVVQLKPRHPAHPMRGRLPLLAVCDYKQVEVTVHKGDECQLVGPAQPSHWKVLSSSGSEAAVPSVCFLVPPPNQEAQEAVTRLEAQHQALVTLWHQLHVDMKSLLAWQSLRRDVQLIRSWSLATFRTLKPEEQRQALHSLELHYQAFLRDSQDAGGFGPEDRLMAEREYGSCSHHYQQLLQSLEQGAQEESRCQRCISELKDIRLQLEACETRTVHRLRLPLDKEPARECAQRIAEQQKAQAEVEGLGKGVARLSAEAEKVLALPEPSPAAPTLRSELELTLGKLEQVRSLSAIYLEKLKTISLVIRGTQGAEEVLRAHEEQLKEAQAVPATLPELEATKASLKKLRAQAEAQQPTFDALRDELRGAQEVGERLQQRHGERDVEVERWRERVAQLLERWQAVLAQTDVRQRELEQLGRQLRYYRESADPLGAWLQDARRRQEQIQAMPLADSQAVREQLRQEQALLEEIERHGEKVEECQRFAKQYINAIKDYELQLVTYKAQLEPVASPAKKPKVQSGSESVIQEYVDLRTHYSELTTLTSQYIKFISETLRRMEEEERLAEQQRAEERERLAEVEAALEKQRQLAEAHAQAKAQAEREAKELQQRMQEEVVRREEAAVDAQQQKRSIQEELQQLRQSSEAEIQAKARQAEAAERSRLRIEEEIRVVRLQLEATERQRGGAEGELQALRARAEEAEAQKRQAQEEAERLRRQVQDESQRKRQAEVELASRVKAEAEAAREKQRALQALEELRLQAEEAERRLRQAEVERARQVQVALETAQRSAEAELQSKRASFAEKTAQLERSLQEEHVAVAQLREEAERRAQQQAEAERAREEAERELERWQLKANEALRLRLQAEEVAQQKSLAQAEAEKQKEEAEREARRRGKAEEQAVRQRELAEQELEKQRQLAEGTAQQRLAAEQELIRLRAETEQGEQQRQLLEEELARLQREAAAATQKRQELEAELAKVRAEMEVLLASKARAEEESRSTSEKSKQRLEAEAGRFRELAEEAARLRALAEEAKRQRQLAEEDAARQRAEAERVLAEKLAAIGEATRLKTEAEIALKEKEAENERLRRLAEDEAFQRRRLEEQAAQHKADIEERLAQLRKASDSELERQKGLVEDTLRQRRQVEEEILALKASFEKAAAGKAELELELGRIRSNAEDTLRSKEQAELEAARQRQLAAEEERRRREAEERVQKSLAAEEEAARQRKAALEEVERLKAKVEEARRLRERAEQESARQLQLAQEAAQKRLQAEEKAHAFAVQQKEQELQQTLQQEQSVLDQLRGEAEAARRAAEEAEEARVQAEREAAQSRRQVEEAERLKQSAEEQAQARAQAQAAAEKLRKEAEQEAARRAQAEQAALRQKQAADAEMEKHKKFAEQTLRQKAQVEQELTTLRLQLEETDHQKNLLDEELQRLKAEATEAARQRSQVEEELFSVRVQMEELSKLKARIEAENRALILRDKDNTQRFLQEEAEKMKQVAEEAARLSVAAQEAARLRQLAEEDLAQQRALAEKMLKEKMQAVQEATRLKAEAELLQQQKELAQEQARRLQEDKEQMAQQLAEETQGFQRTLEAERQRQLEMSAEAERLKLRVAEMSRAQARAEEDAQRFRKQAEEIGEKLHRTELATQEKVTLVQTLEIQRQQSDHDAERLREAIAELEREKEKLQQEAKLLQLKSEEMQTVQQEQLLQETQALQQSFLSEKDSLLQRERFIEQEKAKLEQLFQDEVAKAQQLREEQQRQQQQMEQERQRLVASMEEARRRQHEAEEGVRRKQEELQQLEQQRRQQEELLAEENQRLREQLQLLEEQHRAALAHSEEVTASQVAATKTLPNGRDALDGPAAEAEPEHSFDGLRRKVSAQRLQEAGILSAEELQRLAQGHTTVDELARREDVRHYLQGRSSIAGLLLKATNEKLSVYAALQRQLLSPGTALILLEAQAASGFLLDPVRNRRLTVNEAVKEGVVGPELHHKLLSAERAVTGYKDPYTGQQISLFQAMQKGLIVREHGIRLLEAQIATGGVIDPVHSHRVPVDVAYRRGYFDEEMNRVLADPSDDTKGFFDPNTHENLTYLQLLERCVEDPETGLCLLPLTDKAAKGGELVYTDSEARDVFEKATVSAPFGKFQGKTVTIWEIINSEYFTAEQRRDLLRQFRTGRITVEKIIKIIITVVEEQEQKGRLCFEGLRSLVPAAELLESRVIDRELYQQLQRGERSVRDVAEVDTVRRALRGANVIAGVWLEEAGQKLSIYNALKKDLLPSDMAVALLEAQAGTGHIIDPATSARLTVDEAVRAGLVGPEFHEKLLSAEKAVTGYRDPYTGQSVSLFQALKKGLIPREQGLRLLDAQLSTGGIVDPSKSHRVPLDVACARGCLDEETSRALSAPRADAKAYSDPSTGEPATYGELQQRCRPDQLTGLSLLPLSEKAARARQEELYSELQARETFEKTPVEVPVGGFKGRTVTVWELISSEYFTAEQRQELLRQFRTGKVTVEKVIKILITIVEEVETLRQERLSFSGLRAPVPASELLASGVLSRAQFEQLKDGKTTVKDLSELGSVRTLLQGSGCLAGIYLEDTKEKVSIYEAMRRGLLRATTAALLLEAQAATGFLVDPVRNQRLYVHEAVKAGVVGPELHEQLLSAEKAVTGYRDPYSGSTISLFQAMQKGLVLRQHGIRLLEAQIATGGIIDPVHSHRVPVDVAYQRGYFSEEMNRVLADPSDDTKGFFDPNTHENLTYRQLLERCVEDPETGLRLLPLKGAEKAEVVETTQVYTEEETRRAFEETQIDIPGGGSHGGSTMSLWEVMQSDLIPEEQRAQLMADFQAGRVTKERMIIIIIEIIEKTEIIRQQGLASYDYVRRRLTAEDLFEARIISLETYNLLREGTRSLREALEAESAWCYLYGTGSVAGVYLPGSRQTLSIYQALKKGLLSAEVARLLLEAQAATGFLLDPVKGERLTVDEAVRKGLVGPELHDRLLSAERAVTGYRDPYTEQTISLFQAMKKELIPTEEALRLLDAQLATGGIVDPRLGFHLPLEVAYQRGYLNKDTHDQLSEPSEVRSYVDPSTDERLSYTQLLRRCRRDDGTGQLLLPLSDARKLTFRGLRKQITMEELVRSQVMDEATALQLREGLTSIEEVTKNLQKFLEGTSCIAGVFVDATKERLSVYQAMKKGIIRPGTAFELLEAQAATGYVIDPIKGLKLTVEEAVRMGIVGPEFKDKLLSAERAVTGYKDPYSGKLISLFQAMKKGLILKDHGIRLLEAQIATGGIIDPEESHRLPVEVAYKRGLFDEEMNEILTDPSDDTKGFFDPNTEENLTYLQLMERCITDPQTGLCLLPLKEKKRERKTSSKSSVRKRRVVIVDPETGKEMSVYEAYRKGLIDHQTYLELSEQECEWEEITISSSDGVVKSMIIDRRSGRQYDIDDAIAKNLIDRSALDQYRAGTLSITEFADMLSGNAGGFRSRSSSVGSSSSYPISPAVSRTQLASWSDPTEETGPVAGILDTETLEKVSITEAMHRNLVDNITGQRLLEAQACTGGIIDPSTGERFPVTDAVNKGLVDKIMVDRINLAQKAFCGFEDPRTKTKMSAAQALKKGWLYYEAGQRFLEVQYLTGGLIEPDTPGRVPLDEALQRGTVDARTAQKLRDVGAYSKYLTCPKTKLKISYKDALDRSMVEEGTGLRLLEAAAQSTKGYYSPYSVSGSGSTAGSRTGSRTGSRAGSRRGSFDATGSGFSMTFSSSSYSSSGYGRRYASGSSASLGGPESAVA
UniProt Q14165, sequence (Q14165 whole entry): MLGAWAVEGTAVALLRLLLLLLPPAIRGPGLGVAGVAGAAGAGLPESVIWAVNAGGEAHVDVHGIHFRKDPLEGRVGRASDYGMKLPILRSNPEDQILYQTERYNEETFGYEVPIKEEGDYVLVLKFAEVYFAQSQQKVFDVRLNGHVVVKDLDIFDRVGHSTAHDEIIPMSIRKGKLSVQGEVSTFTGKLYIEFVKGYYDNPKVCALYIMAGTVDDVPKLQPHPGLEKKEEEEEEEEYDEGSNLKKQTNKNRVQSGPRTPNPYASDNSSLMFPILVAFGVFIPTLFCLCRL
UniProt Q9UMX5, sequence (Q9UMX5 whole entry): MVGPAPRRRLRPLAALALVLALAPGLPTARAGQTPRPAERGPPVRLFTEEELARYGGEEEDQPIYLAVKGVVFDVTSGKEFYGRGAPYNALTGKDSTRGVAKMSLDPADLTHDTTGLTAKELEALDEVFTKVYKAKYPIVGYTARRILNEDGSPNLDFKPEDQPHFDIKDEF

Lysine labeling ratio R10:1, active:
VDAC1 (lysine site: K61) (UniProt P21796) 1.88, UniProt Q15149 (lysine site: K1921) 1.36, SPTAN1 (lysine site: K1838) (UniProt Q13813) 0.73, ACIN1 (lysine site: K143) (UniProt Q9UKV3) 0.535, ATP6V0D1 (lysine site: K288) (UniProt P61421) 1.76, DBN1 (lysine site: K248) (UniProt Q16643) 0.855, GPI (lysine site: K440) (UniProt P06744) 1.78, SPTAN1 (lysine site: K250) (UniProt Q13813) 1.09, SLC39A10 (lysine site: K66) (UniProt Q9ULF5) 0.9, FN1 (lysine site: K149) (UniProt P02751) 1.99, NENF (lysine site: K136) (UniProt Q9UMX5) 0.955, ARHGDIA (lysine site: K43) (UniProt P52565) 1.51, NOTCH1 (lysine site: K185) (UniProt P46531) 1.8, MLEC (lysine site: K69) (UniProt Q14165) 1.64

Lysine labeling ratio R10:1, inactive:
M6PR (lysine site: K50) (UniProt P20645) 2.84, SLC3A2 (lysine site: K298) (UniProt P08195) 6.33, UniProt P62805 (lysine site: K78) 8.41, VIM (lysine site: K439) (UniProt P08670) 8.7, UniProt Q8WXI7 (lysine site: K12605) 3.8, TKT (lysine site: K59) (UniProt P29401) 4.48, KRT18 (lysine site: K118) (UniProt P05783) 6.22, ADAM9 (lysine site: K290) (UniProt Q13443) 2.64, EGFR (lysine site: K293) (UniProt P00533) 3.59, SMOC1 (lysine site: K299) (UniProt Q9H4F8) 4.95, UniProt O60245 (lysine site: K310) 2.88, SEMA3C (lysine site: K724) (UniProt Q99985) 4.97, UniProt Q15149 (lysine site: K2452) 3.75, MYH9 (lysine site: K860) (UniProt P35579) 2.67, ACSL3 (lysine site: K222) (UniProt O95573) 2.52, PRDX2 (lysine site: K196) (UniProt P32119) 2.99, UniProt P25705 (lysine site: K161) 3.49, PFN1 (lysine site: K54) (UniProt P07737) 3.31, CD109 (lysine site: K573) (UniProt Q6YHK3) 2.8, RTN3 (lysine site: K998) (UniProt O95197) 4.14, UniProt Q15149 (lysine site: K3887) 3.96, EPPK1 (lysine site: K2707) (UniProt P58107) 3.42, LMO7 (lysine site: K1496) (UniProt Q8WWI1) 2.11, COL5A1 (lysine site: K69) (UniProt P20908) 2.04, MLEC (lysine site: K85) (UniProt Q14165) 2.36, DSG2 (lysine site: K562) (UniProt Q14126) 6.57
